We go through 16 molecules from PMC5540273 (PLoS ONE, 2017).

What all share (settings): concentration: 1 μM, replicates: in singlicate; n = 1
For experiment [1], the system named is TESK1.
For experiment [2], the system named is TGFBR1.
The subject of experiment [3] is TGFBR2.
The subject of experiment [4] is TIE1.
Experiment [5] relates to T1, TIE2.
T1 construct: gene TEK

Experiment [6] has as its system TLK1.
The test system of experiment [7] is TLK2.
Experiment [8] relates to TNIK.
Experiment [9] deals with TNK1.
Experiment [10] concerns TNK2.
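Note: KINOMEscan kinase panel screen.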

As to `CNC(=O)c1ccccc1Nc1nc(Nc2ccc(N3CCOCC3)cc2)ncc1Cl.Cl` [GSK1576028], the “%Inh” value in [1] is recorded as 26%; in experiment [2], 93%; in experiment [3], 0%; in experiment [4], 100%; in [5], 97.9%; in experiment [6], 52%. The “%Inh” value turned out to be 57% in experiment [7], 76% in [8], 100% in experiment [9] and 98.2% in [10].

For `CC(=O)N1CCN(c2ccc(Nc3nccc(-c4sc(C(C)C)nc4-c4cccc(NS(=O)(=O)c5cccc(Cl)c5)c4)n3)cn2)CC1` [GSK1660437], the “%Inh” value was found to be 66% in [1]; 76% in experiment [2]; 79% in [3]; 76% in experiment [4]; 96.8% in experiment [5]; 0% in [6]. The “%Inh” value was 0% in [7], 10% in experiment [8], 95.6% in experiment [9] and 28% in experiment [10].

`COc1ccc(-c2coc3ccc(-c4nnc(SCc5ccc(OC)c(C(F)(F)F)c5)o4)cc23)cc1`: the “%Inh” value in [1] stood at 0%; in [2], 6%; in experiment [3], 25%; in experiment [4] it was 0%; in [5] it was 0%; in experiment [6], 17%. Also, the “%Inh” value in experiment [7] is 0%; in experiment [8], 3%; in experiment [9], 9%; in experiment [10], 8%.

As to `CN(c1ccc(NC(=O)Nc2cc(C(F)(F)F)ccc2F)cc1)c1ccnc(Nc2ccc(S(N)(=O)=O)cc2)n1` [GW809893], the “%Inh” value in experiment [1] came out at 75%; in experiment [2] it was 0%; in experiment [3], 6%; in experiment [4], 94.3%; in experiment [5], 99.6%; in experiment [6], 0%. In addition, the “%Inh” value came to 0% in [7], 81% in experiment [8], 54% in [9] and 0% in experiment [10].

For the molecule `CN1CCN(Cc2cccc(-c3ccc4c(Nc5ccc(Oc6ccccc6)cc5)ccnc4c3)c2)CC1` [GW578342], the “%Inh” value in experiment [1] was 2%; in experiment [2], 0%; in [3], 0%; in [4] it was 10%; in experiment [5] it was 0%; in [6], 78%. In addition, the “%Inh” value in experiment [7] is recorded as 0%; in experiment [8], 98.8%; in experiment [9] it was 70%; in [10], 7%.

`O=C(Nc1n[nH]c2cc(-c3ccoc3)ccc12)C1CC1` [SB-738481]: the “%Inh” value worked out at 0% in experiment [1]; 0% in [2]; 0% in experiment [3]; 0% in experiment [4]; 5% in experiment [5]; 7% in [6]. The “%Inh” value is on record as 0% in experiment [7], 42% in [8], 0% in experiment [9] and 0% in experiment [10].

For the molecule `CCn1c(-c2nonc2N)nc2c(C#CC(C)(C)O)nc(OC[C@H](N)c3ccccc3)cc21` [GSK943949], the “%Inh” value is listed as 0% in experiment [1]; 9% in experiment [2]; 0% in experiment [3]; 0% in [4]; 0% in [5]; 2% in experiment [6]. Further, the “%Inh” value is reported as 0% in [7], 4% in [8], 0% in experiment [9] and 8% in experiment [10].

Turning to `O=C(Nc1cccc(Oc2ccc3nc(NC(=O)C4CC4)cn3n2)c1)c1ccccc1C(F)(F)F`, the “%Inh” value is reported as 17% in experiment [1]; 9% in [2]; 0% in [3]; 16% in experiment [4]; 14% in experiment [5]; 0% in experiment [6]. Further, the “%Inh” value in [7] is given as 3%; in [8] it was 9%; in experiment [9], 55%; in experiment [10] it was 4%.

Take `Cc1occc1-c1ncc(OC[C@@H](N)Cc2c[nH]c3ccccc23)cc1-c1ccc2[nH]nc(C)c2c1.O=C(O)C(F)(F)F` [GSK682037]: the “%Inh” value in experiment [1] was found to be 19%; in [2], 0%; in [3], 0%; in [4] it was 18%; in [5], 0%; in experiment [6] it was 0%. Moreover, the “%Inh” value is 0% in experiment [7], 97.2% in experiment [8], 15% in experiment [9] and 0% in experiment [10].

`Cn1cc(-c2ccc3c(c2)CCN3C(=O)Cc2cccc(F)c2)c2c(N)ncnc21` [GSK2603358]: the “%Inh” value came to 39% in [1]; 0% in [2]; 0% in experiment [3]; 89% in experiment [4]; 48% in experiment [5]; 0% in experiment [6]. Further, the “%Inh” value in experiment [7] was determined as 0%; in experiment [8], 0%; in [9] it was 0%; in experiment [10], 3%.

With `CN1CCN(CCCNc2nccc(-c3c(-c4ccc(F)cc4)nn4cc(C(F)(F)F)ccc34)n2)CC1` [GW621581], the “%Inh” value in [1] amounted to 10%; in experiment [2], 72%; in [3], 44%; in experiment [4] it was 16%; in experiment [5], 9%; in [6] it was 2%. Further, the “%Inh” value worked out at 0% in experiment [7], 24% in experiment [8], 0% in [9] and 0% in [10].

For the molecule `Cl.c1ccc(-c2ccc3c(Nc4ccc5[nH]ccc5c4)ccnc3c2)nc1` [GW440138], the “%Inh” value in [1] came out at 23%; in experiment [2], 53%; in experiment [3] it was 4%; in experiment [4] it was 0%; in experiment [5] it was 0%; in [6] it was 1%. Besides, the “%Inh” value in [7] is recorded as 0%; in experiment [8], 58%; in experiment [9], 24%; in experiment [10], 4%.

For the molecule `CC(C)c1nc(-c2cccc(NS(=O)(=O)c3c(F)cccc3F)c2F)c(-c2ccnc(Nc3ccc(N4CCOCC4)nc3)n2)s1` [GSK2008607], the “%Inh” value came to 100% in experiment [1]; 86% in [2]; 77% in [3]; 91.2% in experiment [4]; 99.1% in experiment [5]; 22% in experiment [6]. Besides, the “%Inh” value in [7] is listed as 0%; in experiment [8] it was 63%; in experiment [9], 100%; in experiment [10], 99.6%.

As to `Oc1cc(Nc2ccnc3cc(I)ccc23)ccc1F` [GW552771], the “%Inh” value in [1] is reported as 13%; in [2], 62%; in [3] it was 99.9%; in experiment [4], 0%; in [5], 0%; in experiment [6], 10%. Also, the “%Inh” value in experiment [7] was 0%; in experiment [8], 47%; in experiment [9] it was 4%; in [10], 2%.

For the molecule `Clc1ccc(-c2nn3ncccc3c2-c2ccnc(Nc3ccc4c(c3)OCCO4)n2)cc1` [GW829116], the “%Inh” value in experiment [1] is listed as 11%; in experiment [2], 46%; in experiment [3] it was 23%; in [4], 24%; in [5] it was 0%; in experiment [6], 0%. Besides, the “%Inh” value in experiment [7] stood at 0%; in experiment [8], 31%; in experiment [9], 46%; in experiment [10] it was 0%.

For the molecule `O=C(Nc1cccc(-c2nn3ccccc3c2-c2ccnc(Nc3cccc(F)c3)n2)c1)c1c(F)ccc(F)c1Cl` [GSK357952], the “%Inh” value in experiment [1] amounted to 0%; in [2] it was 2%; in [3], 19%; in [4] it was 48%; in experiment [5], 22%; in [6], 0%. In addition, the “%Inh” value in experiment [7] is reported as 0%; in [8], 0%; in experiment [9], 91.6%; in experiment [10], 21%.
